# The list is not random: actives were taken first. Their share in the collection is about 3.2%.
# Tb PYK inh = qHTS of Trypanosoma Brucei Inhibitors. pyruvate kinase (Trypanosoma brucei), Q57TT1. TbPYK enzyme, Kinase-Glo Plus ATP luminescence, 45 min. Potency, µM (titrated, usually from 76.8 µM), for the others: top-dose activity, negative = inhibition, hits mostly inhibitors. 0.12% of 410,000 active. AID 624173, 2012; note: nearly all actives have a fitted effect of over 50% in size
#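 Luminescence from Kinase-Glo Plus, added after a 45-minute room-temperature reaction, served as the end-point read-out. The enzyme and substrate were preincubated with compound before ADP (130 uM final) initiated turnover. Concentration-effect curves came from normalized qHTS data.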
# AMA1-RON2 inh = qHTS for Inhibitors of AMA1-RON; Towards Development of Antimalarial Drug Lead: Primary Screen; AlphaScreen AMA1-biotinylated RON2 peptide binding; Potency, µM (top dose mostly 58.2 µM), inactives show top-dose activity change, negative = inhibition, actives largely listed as inhibitors; 0.2% of 360,000 active;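 note: 0% = vehicle wells and -100% = peptide control; nearly all actives have a fitted effect of over 45% in size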
#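 AMA1 (3D7) with his tag at 25 nM final met compounds first, then biotinylated RON2 peptide at 25 nM; detection used donor plus acceptor beads, 10 µg/mL apiece, read by AlphaScreen after 30 min at room temperature.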
# LmPK inh = qHTS Assay for Inhibitors of Leishmania Mexicana Pyruvate Kinase (LmPK). Q27686. purified LmPK, Kinase-Glo ATP luminescence, 1 h. Potency, µM (doses to about 57.5 µM), for inactives: at the top dose activity change, negative = inhibition, actives largely listed as inhibitors. 0.37% of 290,000 active. AID 1721, 2009
# Target sequence (Q27686 whole entry, looked up): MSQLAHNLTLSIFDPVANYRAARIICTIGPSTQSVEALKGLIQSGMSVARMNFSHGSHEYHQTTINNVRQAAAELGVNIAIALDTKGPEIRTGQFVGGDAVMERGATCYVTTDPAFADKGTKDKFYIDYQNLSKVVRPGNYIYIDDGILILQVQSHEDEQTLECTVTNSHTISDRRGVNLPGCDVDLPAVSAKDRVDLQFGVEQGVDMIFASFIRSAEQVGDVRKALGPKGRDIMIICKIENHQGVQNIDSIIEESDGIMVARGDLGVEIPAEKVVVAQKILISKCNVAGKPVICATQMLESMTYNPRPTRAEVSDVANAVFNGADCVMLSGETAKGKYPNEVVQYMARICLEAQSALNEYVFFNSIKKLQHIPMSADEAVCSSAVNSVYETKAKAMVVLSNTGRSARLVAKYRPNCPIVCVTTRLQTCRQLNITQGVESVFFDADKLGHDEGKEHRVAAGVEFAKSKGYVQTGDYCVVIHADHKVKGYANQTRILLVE
#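 Pyruvate kinase activity monitored as ATP production (luciferase luminescence). Conditions: 0.1 nM enzyme, 0.5 mM PEP, 0.1 mM ADP, 1 h, RT; normalized against uninhibited and no-enzyme wells.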
# RE007 growth inh = qHTS Assay for Inhibitors of the HIV-1 protein Vpr; S. pombe RE007 Vpr strain, BacTiter-Glo ATP luminescence, 24 h; Potency, µM (series often up to 92.2 µM), for inactives: top-dose activity change, negative = less growth, usual class: inhibitors; 0.21% of 360,000 active; active = well fitted falling curve with a large enough effect; inconclusive = small, poorly fitted or top-dose-only effect; inactive = no such curve, though single readings can be large or run the other way; note: nearly all actives have a fitted effect of over 50% in size
#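 Fission yeast RE007 carrying one integrated HIV-1 vpr copy, seeded at OD 0.01 in PMG+AL medium with 23 nL pinned compound. Grown 24 h at 30 degrees; viability read by BacTiter-Glo luminescence after 5 min.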
# Sm TGR inh = qHTS Assay for the Inhibitors of Schistosoma Mansoni Peroxiredoxins; Schistosoma mansoni thioredoxin glutathione reductase (TGR), Q962Y6; purified TGR, DTNB reduction, TNB absorbance 405 nm; Potency, µM (series often up to 114 µM), inactives show top-dose activity change, negative = inhibition, actives largely listed as inhibitors; 3% of 360,000 active; AID 485364, 2010; note: nearly all actives have a fitted effect of over 60% in size
#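 TGR 20 nM + NADPH 100 uM (dispensed conc.), cpd preinc 15 min RT; start with NADPH (500 uM addition) then DTNB (15 mM addition). Kinetic TNB absorbance, 405 nm filter. Four-parameter Hill fit across titration.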
# Numbers without * were called inactive; u = inconclusive; x = not tested or not shown; [ ] = another dose, or the depositor's remark. Unless noted, calls come from the whole dose curve; as a rule, active = well fitted curve in the direction sought with a large enough effect; inconclusive = small, poorly fitted or top-dose-only effect, or another doubt; inactive = no such curve, though single readings can be large; an effect the other way counts as inactive or inconclusive. Unless noted, % is set by controls: 0 for no effect and ±100 for the full control effect; potency is the fitted concentration of half-maximal effect.
SMILES,Tb PYK inh,AMA1-RON2 inh,LmPK inh,RE007 growth inh,Sm TGR inh
CN(C(=O)Cn1nnc(-c2ccc(S(C)(=O)=O)cc2)n1)c1ccccc1,4%,x,x,x,12%
CC(=O)c1cc(C#N)c(Oc2cc(C)cc(C)c2)nc1C,u,4%,-4%,3%,9%
CCOc1ccc(S(=O)(=O)NCc2nc3cccnc3n2Cc2ccccc2OC)cc1,6%,x,x,x,2%
Cc1ccc(S(=O)(=O)N(Cc2n[nH]c(=S)n2-c2ccccc2)c2ccccc2)cc1,7.9µM*,66%,-24%,10%,-17%
CCOc1ccccc1NC(=O)c1cc(S(=O)(=O)NCc2ccco2)ccc1F,-14%,0%,10%,0%,32µM*
CC(=O)c1ccc(NC(=O)c2nc(-c3ccccc3)n(-c3ccccc3Cl)n2)cc1,-7%,x,x,x,5%
Cc1ccc(Sc2cc(C(=O)NCCCN(C)C)c3ccccc3n2)cc1,-6%,1%,0%,6%,40µM*
O=CN1CCN(C2CC(=O)N(c3ccc(Br)cc3)C2=O)CC1 (stereo not drawn),0%,1%,0%,u,u
COc1ccc(NC(=O)N2CCc3nc(-c4ccc(OC)cc4C)c4c(c3C2)CO[C@@H](c2ccccc2)C4)cc1,x,x,0%[11.5 µM],x,x
c1ccc2sc(-c3ccc4c(c3)OCO4)nc2c1,u,67%,10µM*,u,6%
CCC(=O)N1CCN(CCN=CC2=C(O)CC(C)(C)CC2=O)CC1,-8%,50%,-2%,4%,45µM*
O=C(Sc1ccc(Cl)cc1)c1cccc(Cn2cc(C(F)(F)F)ccc2=O)c1,4%,-9%,0%,27%,20µM*
COc1ccc(S(=O)(=O)NCCc2sc(-c3cccnc3)nc2C)cc1,3%,x,x,x,-26%
Cc1ccc2occ(-c3cc(-c4ccc(F)cc4)nc4c3COc3ccc(F)cc3-4)c(=O)c2c1,-3%,x,x,x,-11%
COc1ccccc1CNc1ccc(N2CCCCC2)cc1,-15%,u,1%,-11%,10µM*
CCOC(=O)C1CCN(Cc2nc3ccc([N+](=O)[O-])cc3c(=O)n2-c2ccc(OC)cc2OC)CC1,-3%,-4%,6%,2%,32µM*
Nc1cc(C2CCCC2)nn1-c1ccccc1,-9%,-5%,14µM*,-21%,0%
Cc1cccc(C(=O)NNC(=O)c2c(O)c3ccccc3n(C)c2=O)c1,5%,48%,-7%,40µM*,-8%
O=C(CS)Nc1ccccc1,3%,x,x,x,x
CCn1cc(C(=O)N2CCN(c3ccccc3OC)CC2)c(=O)c2cc(S(=O)(=O)N3CCC(C)CC3)ccc21,2%,x,x,x,-1%
CCc1nn2cc(-c3ccccc3)nc2s1,u,u,11µM*,u,11%
Cc1ccc(Cn2c(C(C)Nc3nc(-c4ccc(Cl)c([N+](=O)[O-])c4)cs3)nc3cc(C(F)(F)F)ccc32)cc1 (stereo not drawn),1%,18%,x,-3%,x
CSc1ncc(C(=O)N2CCN(c3cccc(C(F)(F)F)c3)CC2)c(C)n1,-4%,x,x,x,4%
Cc1cc2nc(Sc3c([N+](=O)[O-])nc(C)n3Cc3ccccc3)[nH]c2cc1C,-8%,-16%,9%,-5%,18µM*
COc1cccc(CNc2ccc(N3CCCCC3)cc2)c1OC,-16%,35µM*,1%,0%,25µM*
SMILES,Tb PYK inh,AMA1-RON2 inh,LmPK inh,RE007 growth inh,Sm TGR inh
COc1ccc(C(=O)NN2C(=O)C3C4C=CC(O4)C3C2=O)cc1 (stereo not drawn),-10%,3%,-2%,2%,18µM*
Cc1cccc(Cc2nnc(CCC(=O)N(CC3CC3)CC3CCCO3)o2)c1 (stereo not drawn),0%,5%,-1%,4%,-13%
COc1cc(OC)cc(-c2nc3cc(C)ccc3o2)c1,-20%,20%,14µM*,u,7%
CCN1C(=O)S/C(=C\c2ccc(N3CCOCC3)cc2C)C1=O,-2%,6%,0%,9%,1%
Cc1nc2c(oc3ccccc32)c(=O)o1,-2%,10%,1%,-10%,11µM*
Cn1cnnc1SCC(=O)N1N=C(c2ccc(Cl)cc2)CC1c1ccco1 (stereo not drawn),-1%,-18%,-1%,11%,32µM*
CCCCCCC[n+]1ccc(-c2cc[n+](CCCCCCC)cc2)cc1,-5%,1%,-3%,6.3µM*,-26%
COc1ccccc1N1CCN(C(=O)c2cc(-c3ccco3)on2)CC1,-4%,-13%,1%,5%,56µM*
Cc1ccc(NS(=O)(=O)c2ccc(Br)s2)nc1,-8%,5%,0%,12%,16µM*
CCOC(=O)CSc1nnc(-c2ccco2)n1-c1ccccc1,-12%,7%,3%,-3%,22µM*
COc1cccc(C2CC(=O)N3CN(c4cccc(Cl)c4C)CSC3=C2C#N)c1OC (stereo not drawn),u,-1%,20%,-4%,0%
CCN(CC)C(=O)CC(c1ccc(F)cc1)c1ccco1 (stereo not drawn),-7%,0%,1%,2%,28µM*
COc1cccc(CN(C)C(=O)c2cc(-c3ccc(F)cc3)nc3ccccc23)c1,1%,10%,-12%,5%,2.2µM*
Oc1ccc2ccccc2c1N=Nc1ccccn1,-4%,10µM*,-14%,35µM*,-7%
COC1=C(Nc2ccc(OC)cc2)C(=O)c2ccccc2C1=O,-9%,13µM*,-17%,u,-1%
